RGS7-Gao: human RGS7-Galphao interaction regulation. 220,000 tested, 0.35% active. binding response (% of control), % at 10 µM. P09471. Multiplexed bead flow cytometry, RGS7-Galphao binding; actives lie on both sides; in the data active means binding response below about 49% or above about 150%; inconclusive means no clear call, values can overlap the other calls; inactive means in between;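 further: fluorescent Galphao held in activated GDP-AlF4 state binding bead-coupled RGS7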
Target sequence (P09471 whole entry, looked up): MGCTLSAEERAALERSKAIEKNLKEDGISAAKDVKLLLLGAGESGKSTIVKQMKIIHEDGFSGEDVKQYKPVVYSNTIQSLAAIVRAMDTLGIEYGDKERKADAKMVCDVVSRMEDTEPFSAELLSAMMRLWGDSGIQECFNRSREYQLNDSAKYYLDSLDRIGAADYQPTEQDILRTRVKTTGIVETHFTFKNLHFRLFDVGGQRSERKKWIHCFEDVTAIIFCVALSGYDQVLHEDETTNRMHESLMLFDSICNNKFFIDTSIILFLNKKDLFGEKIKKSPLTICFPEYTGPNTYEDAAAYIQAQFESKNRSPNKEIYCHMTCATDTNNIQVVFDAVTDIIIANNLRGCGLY
GSH bead fluor: GSH bead compound fluorescence profile | fluorescence (KMESF) at 10 µM | GSH beads flow cytometry, compound fluorescence 488/530 nm; active compounds read high | 190,000 tested, 0.25% active; in the data active means fluorescence above about 89;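 further: glutathione beads carrying GST-tagged Bcl family fusion proteins plus one bare bead set; values are compound well signal with DMSO vehicle wells as background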
Avidin fluor: compound fluoresces at 488/530 nm on avidin beads | compound fluorescence 488/530 nm, flow cytometry; active compounds read high | fluorescence (KMESF) at 10 µM | AID 1775 | 220,000 tested, 0.38% active; in the data active means fluorescence above about 47
RGS4-Gao reg: modulates binding of RGS4 to human Galphao; AID 1415; P09471; 220,000 tested, 0.33% active; Multiplexed bead flow cytometry; actives lie on both sides; binding response (% of control), % at 10 µM; in the data active means binding response below about 49% or above about 150%; inactive means in between;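 further: fluorescent Galphao activated with aluminum fluoride binding bead-coupled RGS4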
RGS8-Gao reg: modulates binding of RGS8 to human Galphao. P09471. multiplexed bead flow cytometry; actives lie on both sides. response (percent of control binding), % at 10 µM. 220,000 tested, 0.34% active. AID 1423; in the data active means response below about 60% or above about 140%; inactive means in between;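 further: Galphao activated as the GDP aluminium fluoride complex binding bead-coupled RGS8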
RGS16-Gao: regulators of human RGS16-Galphao interaction; bead-based flow cytometry RGS16-Galphao binding, fluorescence; actives lie on both sides; 220,000 tested, 0.38% active; binding response (% of control), % at 10 µM;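 further: Galphao activated by GDP with aluminum fluoride before binding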
Target sequence (O15492 whole entry, looked up): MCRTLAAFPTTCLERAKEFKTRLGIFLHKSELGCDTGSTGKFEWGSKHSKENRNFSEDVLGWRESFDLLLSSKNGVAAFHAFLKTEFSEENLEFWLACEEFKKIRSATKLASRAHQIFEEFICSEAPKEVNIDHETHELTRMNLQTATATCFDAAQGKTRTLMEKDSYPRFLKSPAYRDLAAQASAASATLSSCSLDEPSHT
Target sequence (P09471 whole entry, looked up): as the sequence (P09471 whole entry, looked up) above
RGS4-Gao HTS: modulates binding between human RGS4 and Galphao | shares compounds with RGS16-Gao | multiplexed bead flow cytometry, RGS–Galpha-o binding | RGS4–Galpha-o binding response, % at 10 µM | 1,600 tested, 99% active;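 further: fluorescently labeled Galpha-o bound to GDP with aluminium fluoride binding biotinylated RGS beads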
Biotin-avidin: counter-screen: compounds disrupting biotin binding to avidin beads; 1,700 tested, under 10 active; inhibition, % at 10 µM; shares compounds with RGS16-Gao; streptavidin beads, fluorescein-biotin binding, flow cytometry; AID 1783;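 active means inhibition above 50%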;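 further: median green fluorescence of gated singlet beads compared with DMSO control wells; 0% = DMSO wells and 100% = complete loss of bead fluorescence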
RGS8-Gao single: RGS8-Galphao interaction regulation, single point confirmation. binding response (% of control), % at 10 µM. shares compounds with RGS16-Gao. bead-based flow cytometry RGS8-Galphao binding, fluorescence; actives lie on both sides. 1,700 tested, 3% active; in the data active means binding response below about 72% or above about 130%; inactive means in between;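 further: Galphao activated as GDP AlF4 complex before binding bead RGS8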
RGS7-Gao single: confirmation of regulators of human RGS7-Galphao interaction | shares compounds with RGS16-Gao | bead-based flow cytometry RGS7-Galphao binding; actives lie on both sides | response (percent of control binding), % at 10 µM | 1,700 tested, 7.8% active | AID 1837; in the data active means response below about 75% or above about 130%; inactive means in between;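 further: fluorescent Galphao activated with GDP and aluminum fluoride binding bead-coupled RGS7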
RGS16-Gao conf: confirmation of regulators of human RGS16-Galphao interaction. bead-based flow cytometry, RGS16-Galphao binding; actives lie on both sides. response (% of control binding), % at 10 µM. shares compounds with RGS16-Gao. 1,700 tested, 4% active. AID 1838; in the data active means response below about 74% or above about 130%; inactive means in between;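 further: Galphao activated as the GDP aluminium fluoride complex binding bead-coupled RGS16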
RGS4-Gao confirm: confirmation of regulators of human RGS4-Galphao interaction. shares compounds with RGS16-Gao. RGS4-Galphao binding, multiplexed bead flow cytometry; actives lie on both sides. binding response (% of control), % at 10 µM. 1,700 tested, 4% active; in the data active means binding response below about 74% or above about 130%; inactive means in between
RGS19-Gao conf: RGS19-Galphao interaction regulation, single point confirmation; shares compounds with RGS16-Gao; bead-based flow cytometry RGS19-Galphao binding; actives lie on both sides; response (percent of control binding), % at 10 µM; 1,700 tested, 5% active; AID 1841; in the data active means response below about 50% or above about 160%; inactive means in between;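 further: 100% = no compound control and 0% = blank background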
Starred values were filed as active, the others as inactive; i = inactive; ? = inconclusive; / = no result shown; [ ] = dose if it differs, or a comment. Compounds with a hit are over-represented: about 1.2% of the library has one in this group of screens. Unless noted, how the calls were made is not given here.

SMILES | RGS7-Gao | GSH bead fluor | Avidin fluor | RGS4-Gao reg | RGS8-Gao reg | RGS16-Gao | RGS4-Gao HTS | Biotin-avidin | RGS8-Gao single | RGS7-Gao single | RGS16-Gao conf | RGS4-Gao confirm | RGS19-Gao conf
C=CCn1c(=O)c(C#N)cc2c(=O)n3ccccc3nc21 | 83 | 35 | 7 | 83 | 97 | 76 | / | / | / | / | / | / | /
O=c1c2cc(Cl)ccc2[nH]c(=S)n1Cc1cccs1 | 95 | 7 | 7 | 94 | 72 | 17* | 94* | -2 | 98 | 92 | 98 | 95 | 84
O=C1C2CC=CCC2C(=O)N1Cc1ccccc1Cl (stereo not drawn) | 99 | 5 | 3 | 104 | 104 | 106 | / | / | / | / | / | / | /
OCCC1CN(Cc2cccn2-c2nccs2)CCN1C1CCCCC1 (stereo not drawn) | 94 | 17 | 6 | 97 | 97 | 97 | / | / | / | / | / | / | /
CC(C)(C)c1nc(NCCN2CCOCC2)c2nnn(Cc3ccccc3Cl)c2n1 | 125 | 55 | 7 | 129 | 153*[activator] | 342 | 129* | 10 | 99 | 70* | 92 | 77 | 84
C=CCNC(=S)NCc1cccnc1 | 112 | 5 | 14 | 112 | 128 | 276*[activator] | 112* | 1 | 102 | 102 | 104 | 104 | 91
COc1ccc(CCN2C(=O)c3cccc4c(C(=O)N5CCCCC5)ccc(c34)C2=O)cc1OC | 103 | 10 | 12 | 103 | 102 | 107 | / | / | / | / | / | / | /
CCCCCn1c(CN(C)Cc2ccccc2)nc2c1c(=O)n(C)c(=O)n2C | 110 | 11 | 7 | 110 | 129 | 238*[activator] | 110* | -3 | 100 | 100 | 99 | 100 | 103
O=C1C(=Cc2ccc(Br)o2)C(=O)c2ccccc21 | 1.6* | 8 | -6 | 53 | 32* | 8.3* | 53* | / | / | / | / | / | /
Cc1noc(C)c1S(=O)(=O)NC1CCN(Cc2ccccc2)CC1 | 106 | 19 | 5 | 108 | 121 | 183*[activator] | 108* | / | / | / | / | / | /
Cc1nnc(NC(=O)CSc2nnc(CCc3nc4ccccc4[nH]3)n2C)s1 | 97 | 5 | 8 | 103 | 104 | 102 | / | / | / | / | / | / | /
Cc1ccc(NCc2n[nH]c(=S)n2Cc2ccccc2)cc1Cl | 167*[activator] | 11 | 65* | 111 | 98 | 103 | 111* | 1 | 101 | 110 | 100 | 102 | 106
O=c1oc2c(O)c(O)cc3c(=O)oc4c(O)c(O)cc1c4c23 | 31* | 11 | 1 | 51 | 54* | 80 | 51* | / | / | / | / | / | /
COc1ccc2c(C)cc(SCc3c(C)noc3C)nc2c1 | 117 | 27 | 18 | 114 | 154*[activator] | 345 | 114* | / | / | / | / | / | /
Cc1cc(C)c2c(=O)n(CC(=O)Nc3ccc(Cl)cc3)sc2n1 | ? | / | 5 | 101 | 67 | 12* | 101* | 1 | 68* | 108 | 15* | 96 | 17*
Cn1c(-c2ccc(F)cc2)cnc1NCc1cc2c(cc1[N+](=O)[O-])OCO2 | 104 | 9 | 15 | 103 | 104 | 110 | / | / | / | / | / | / | /
O=C(CC1SC(=Nc2ccc(OC(F)F)cc2)N(CCC2=CCCCC2)C1=O)Nc1ccccc1F (stereo not drawn) | 89 | 3 | 7 | 89 | 77 | 25* | 89* | 0 | 105 | 99 | 108 | 103 | 104
OCCNc1nc(-c2ccccc2)nc2c1oc1ccccc12 | ? | / | 7 | 89 | 95 | 87 | / | / | / | / | / | / | /
Cc1onc(-c2ccccc2)c1CNS(=O)(=O)c1ccccc1[N+](=O)[O-] | ? | / | 6 | 100 | 101 | 99 | / | / | / | / | / | / | /
O=C(COc1ccccc1[N+](=O)[O-])Nc1ccc(Br)cc1 | ? | / | 7 | 133 | 119 | 126 | / | / | / | / | / | / | /
Cc1sc2nc(SCC(=O)c3cc(C)n(CC4CCCO4)c3C)n(C(C)C)c(=O)c2c1C (stereo not drawn) | 95 | 8 | 10 | 80 | 98 | 91 | / | / | / | / | / | / | /
Cc1nn(C)c(C)c1C1C(C#N)=C(N)Oc2n[nH]c(C)c21 (stereo not drawn) | 109 | 10 | 7 | 110 | 140*[activator] | 230*[activator] | 110* | -1 | 101 | 99 | 102 | 101 | 118
COc1cc(OC)cc(C(=O)N[C@H](C(=O)Nc2cccc(S(=O)(=O)N3CCCC3)c2)C(C)C)c1 | ? | / | 8 | 97 | 100 | 96 | / | / | / | / | / | / | /
Cc1cc(N2CC(C)OC(C)C2)nc2ccccc12 (stereo not drawn) | ? | 15 | 9 | 102 | 101 | 96 | / | / | / | / | / | / | /
COC(=O)/C=C1\NC(=O)C(C)S1 (stereo not drawn) | 102 | 16 | 8 | 102 | 100 | 99 | / | / | / | / | / | / | /
SMILES | RGS7-Gao | GSH bead fluor | Avidin fluor | RGS4-Gao reg | RGS8-Gao reg | RGS16-Gao | RGS4-Gao HTS | Biotin-avidin | RGS8-Gao single | RGS7-Gao single | RGS16-Gao conf | RGS4-Gao confirm | RGS19-Gao conf
N#Cc1cc(C(=O)c2ccccc2O)cn(-c2nccs2)c1=O | 66 | 18 | 5 | 57 | 58* | 22 | 57* | 1 | 106 | 104 | 105 | 102 | 115
O=C(CN1CCOCC1)Nc1ccccc1-c1ccccc1 | 87 | 20 | 5 | 88 | 91 | 86 | / | / | / | / | / | / | /
CCN1CCN(S(=O)(=O)CC2(C)C3CCC2(C)C(=O)C3Br)CC1 (stereo not drawn) | ? | 18 | 9 | 96 | 99 | 101 | / | / | / | / | / | / | /
COCCCNc1ccnc2c(Cl)cccc12 | 101 | 39 | / | 98 | 99 | / | / | 0 | 100 | 97 | 99 | 100 | 113
O=C(c1ccccc1)c1c2c(cc3sc4ccccc4[n+]13)-c1cccc3cccc-2c13 | 199*[activator] | 2 | 5 | 141 | 115 | 93 | 141* | 0 | 104 | 116 | 106 | 123 | 96
Cc1ccc(-n2c(CNC(=O)c3cccs3)nnc2SCC(=O)NO)cc1 | 92 | 14 | 9 | 95 | 98 | 91 | / | / | / | / | / | / | /
Cc1ccc(NC(=S)N/N=C2/CCCCc3ccccc32)cc1 | ? | / | 9 | 106 | 99 | 102 | / | / | / | / | / | / | /
